Reference: the supplement of paper PMC9262897, “Low-cost anti-mycobacterial drug discovery using engineered E. coli” (Nature Communications, 2022)
Where a name gives a salt, the structure may show the parent alone. ± gives the standard deviation of the averaged measurements.

Assays:
Assay in all cases: growth (OD600 after 10 h); higher = more growth (less inhibition)
[1] = test system: E. coli TESEC Alr+ wild-type control; details: compound 0.1 mM; raw OD600 reference: median of DMSO wells 0.241, cell-free background 0.041
Protocol: (§1)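 TESEC Mtb Alr E. coli, or the Alr+ wild-type control, in 384-well plates with Prestwick library compounds at 0.1 mM and 1% DMSO, across arabinose induction levels of 1E3 to 1E7 nM. Growth is read as OD600 after 10 h at 37 °C in triplicate biological replicates.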

[2] = test system: E. coli TESEC Mtb Alr; details: compound 0.1 mM
Protocol: as §1

[3] = test system: E. coli TESEC Mtb Asd; details: compound 0.1 mM
Protocol: (§2)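 TESEC E. coli strains in which the native enzyme is deleted and replaced by arabinose-inducible Mtb Asd, DapB, CysH or TrpD, each grown in its selective medium. Strains were screened against the Prestwick library at 0.1 mM and 1% DMSO in 384-well format at low and high arabinose induction. Growth is read as OD600 after 10 h in triplicate.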

[4] = test system: E. coli TESEC Mtb DapB; details: compound 0.1 mM
Protocol: as §2

[5] = test system: E. coli TESEC Mtb Alr; details: compound 0.1 mM; remark: listed apart in the source
Protocol: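 TESEC Mtb Alr E. coli (ΔaraC ΔtolC ΔentC Δalr ΔdadX, arabinose-inducible Mtb Alr) or the Alr+ wild-type control strain, grown in defined M9-fructose medium without D-alanine in 96-well plates with Prestwick library compounds at 0.1 mM and 1% DMSO. Low Alr induction is 0.1 µM arabinose and high induction is 10 mM arabinose.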

[6] = arabinose 1000 nM, raw OD600 reference: median of DMSO wells 0.294, cell-free background 0.041
[7] = arabinose 10000 nM, raw OD600 reference: median of DMSO wells 0.264, cell-free background 0.041
[8] = arabinose 100000 nM, raw OD600 reference: median of DMSO wells 0.201, cell-free background 0.041
[9] = arabinose 1000000 nM, raw OD600 reference: median of DMSO wells 0.193, cell-free background 0.041
[10] = arabinose 10000000 nM, raw OD600 reference: median of DMSO wells 0.146, cell-free background 0.041
[11] = arabinose induction (level): High, raw OD600 reference: median of DMSO wells 0.331, cell-free background 0.041
[12] = arabinose induction (level): Low, raw OD600 reference: median of DMSO wells 0.417, cell-free background 0.041
[13] = arabinose induction (level): High, raw OD600 reference: median of DMSO wells […], cell-free background 0.041
[14] = arabinose induction (level): Low, raw OD600 reference: median of DMSO wells 0.227, cell-free background 0.041
[15] = arabinose 100 nM, raw OD600 reference: median of DMSO wells 0.413, cell-free background 0.052
[16] = arabinose 10000000 nM, raw OD600 reference: median of DMSO wells […], cell-free background 0.052

SMILES	growth [1]	growth [2, 6]	growth [2, 7]	growth [2, 8]	growth [2, 9]	growth [2, 10]	growth [3, 11]	growth [3, 12]	growth [4, 13]	growth [4, 14]	growth [5, 15]	growth [5, 16]
CCCCNc1c(C(=O)OCC)c(C)nc2c1cnn2CC [Tracazolate hydrochloride]	0.15 ± 0.017	0.203 ± 0.049	0.13 ± 0.037	0.197 ± 0.051	0.077 ± 0.031	0.168 ± 0.031	0.165 ± 0.017	0.179 ± 0.014	0.156 ± 0.0092	0.194 ± 0.0047	0.366 ± 0.0077	0.186 ± 0.042
Cc1nc(=O)c2cc(CN(C)c3ccc(C(=O)N[C@@H](CCC(=O)O)C(=O)O)s3)ccc2[nH]1 [Raltitrexed]	0.229 ± 0.012	0.259 ± 0.0086	0.358 ± 0.013	0.171 ± 0.02	0.173 ± 0.0097	0.162 ± 0.0053	0.269 ± 0.05	0.4225 ± 0.0017	0.188 ± 0.015	0.198 ± 0.029	0.409 ± 0.016	0.322 ± 0.011
O=C(NCCN1CCOCC1)c1ccc(Cl)cc1 [Moclobemide]	0.233 ± 0.0068	0.287 ± 0.0083	0.25 ± 0.0059	0.225 ± 0.032	0.177 ± 0.013	0.136 ± 0.0024	0.323 ± 0.11	0.395 ± 0.14	0.191 ± 0.0078	0.217 ± 0.025	0.416 ± 0.0096	0.338 ± 0.009
CO[C@H]1C[C@H](O[C@H]2[C@H](C)[C@@H](O[C@@H]3O[C@H](C)C[C@H](N(C)C)[C@H]3OC(C)=O)[C@@H](C)C[C@@]3(CO3)C(=O)[C@H](C)[C@@H](OC(C)=O)[C@@H](C)[C@@H](C)OC(=O)[C@@H]2C)O[C@@H](C)[C@@H]1OC(C)=O [Troleandomycin]	0.0738 ± 0.00081	0.0647 ± 0.0085	0.0495 ± 0.0021	0.0702 ± 0.0019	0.04923 ± 0.00025	0.0672 ± 0.00087	0.15 ± 0.012	0.145 ± 0.0075	0.165 ± 0.0054	0.156 ± 0.0093	0.112 ± 0.02	0.0707 ± 0.017
Nc1c2c(nc3ccccc13)CCCC2 [Tacrine hydrochloride]	0.22 ± 0.0053	0.263 ± 0.012	0.248 ± 0.0067	0.214 ± 0.042	0.149 ± 0.014	0.168 ± 0.007	0.242 ± 0.052	0.316 ± 0.076	0.222 ± 0.024	0.228 ± 0.014	0.41 ± 0.01	0.37 ± 0.017
CCCC(C(=O)OCCN(CC)CC)(c1ccccc1)c1ccccc1 [Proadifen hydrochloride]	0.0491 ± 0.0002	0.04737 ± 0.00042	0.04077 ± 0.00038	0.0496 ± 0.0007	0.04163 ± 0.00032	0.04523 ± 0.00015	0.0541 ± 0.001	0.0665 ± 0.012	0.126 ± 0.0053	0.129 ± 0.0055	0.319 ± 0.17	0.0643 ± 0.01
N[C@@H]1CONC1=O [D-cycloserine]	0.246 ± 0.0051	0.0374 ± 0.00045	0.0389 ± 0.00083	0.277 ± 0.0054	0.155 ± 0.0017	0.132 ± 0.0031	0.252 ± 0.066	0.354 ± 0.081	0.2176 ± 0.0016	0.245 ± 0.044	0.0455 ± 0.00047	0.328 ± 0.015
CN1CCc2cccc3c2[C@H]1Cc1ccc(O)c(O)c1-3 [R(-) Apomorphine hydrochloride hemihydrate]	0.0618 ± 0.002	0.292 ± 0.0093	0.254 ± 0.0078	0.181 ± 0.019	0.0652 ± 0.0022	0.14 ± 0.0033	0.152 ± 0.027	0.147 ± 0.066	0.16 ± 0.0062	0.174 ± 0.021	0.407 ± 0.0077	0.199 ± 0.11
CC(=O)N[C@@H](CC(=O)N[C@@H](CCC(=O)O)C(=O)O)C(=O)O [Spaglumic acid]	0.237 ± 0.0082	0.289 ± 0.013	0.284 ± 0.015	0.197 ± 0.0095	0.198 ± 0.0026	0.143 ± 0.0028	0.227 ± 0.021	0.426 ± 0.026	0.211 ± 0.021	0.216 ± 0.027	0.434 ± 0.0089	0.327 ± 0.0062
CN1CCC(=C2c3ccccc3CCc3cccnc32)CC1 [Azatadine maleate]	0.1961 ± 0.0017	0.271 ± 0.0097	0.256 ± 0.0041	0.178 ± 0.0055	0.18 ± 0.0037	0.132 ± 0.0041	0.209 ± 0.017	0.313 ± 0.045	0.18 ± 0.014	0.186 ± 0.018	0.4 ± 0.013	0.338 ± 0.018
Nc1nc(=O)c2c([nH]1)NC[C@@H](CNc1ccc(C(=O)N[C@@H](CCC(=O)O)C(=O)O)cc1)N2C=O [Folinic acid calcium salt]	0.255 ± 0.0064	0.289 ± 0.0096	0.274 ± 0.0059	0.204 ± 0.033	0.211 ± 0.016	0.1379 ± 0.0013	0.307 ± 0.0086	0.391 ± 0.08	0.203 ± 0.012	0.218 ± 0.014	0.397 ± 0.008	0.375 ± 0.019
CN(CCOc1ccc(CC2SC(=O)NC2=O)cc1)c1ccccn1 (stereo not drawn) [Rosiglitazone Hydrochloride]	0.142 ± 0.0027	0.177 ± 0.0057	0.168 ± 0.011	0.177 ± 0.0028	0.0847 ± 0.0029	0.112 ± 0.0041	0.184 ± 0.026	0.19 ± 0.023	0.177 ± 0.015	0.215 ± 0.028	0.266 ± 0.021	0.1 ± 0.016
CC(C(=O)O)c1ccc(-c2ccccc2)c(F)c1 (stereo not drawn) [Flurbiprofen]	0.188 ± 0.0069	0.239 ± 0.014	0.23 ± 0.0069	0.168 ± 0.0089	0.161 ± 0.0092	0.1346 ± 0.00075	0.366 ± 0.076	0.238 ± 0.056	0.208 ± 0.0072	0.188 ± 0.023	0.387 ± 0.021	0.286 ± 0.014
CN1C(C(=O)Nc2ccccn2)=C(O)c2ccccc2S1(=O)=O [Piroxicam]	0.195 ± 0.0024	0.229 ± 0.0073	0.253 ± 0.0061	0.18 ± 0.013	0.127 ± 0.0038	0.155 ± 0.003	0.321 ± 0.013	0.282 ± 0.042	0.181 ± 0.015	0.227 ± 0.068	0.362 ± 0.1	0.259 ± 0.016
